Reference: PubChem BioAssay (Tox21)
Records with an inconclusive call do not appear. Entries that show only a call come without a potency. The source holds several records for some structures; these can differ, active in one and inactive in another. Active and inactive are the calls of the source. Unless noted, calls follow the shape of the full dose curve.

How the values were obtained:
[1] = Nuclear factor erythroid 2-related factor 2/antioxidant responsive element (Nrf2/ARE) small molecule agonists: qHTS cell viability counter screen in human keratinocytes (AID 1919968; active = well fitted curve in the direction sought with a large enough effect in the repeat runs; an effect the other way counts as inactive or inconclusive; also: nearly all actives have a fitted effect of over 55% in size; also: potency is read from the fitted curve at half-maximal effect); conditions: KeratinoSens HaCaT ARE cells viability, CellTiter-Fluor, 24 h; series mostly up to 92.4 µM
Outline: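 HaCaT ARE reporter line, 1,500 cells/well; 5 h settle, 37 C/5% CO2; cpd in DMSO pinned; 23 h exposure; CellTiter-Fluor, 1 h; fluorescence.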

[2] = Nuclear factor erythroid 2-related factor 2/antioxidant responsive element (Nrf2/ARE) small molecule agonists: luciferase reporter gene qHTS assay in human keratinocytes (AID 1919969); conditions: KeratinoSens HaCaT ARE-luciferase, luminescence, 24 h; series mostly up to 92.4 µM; also: nearly all actives have a fitted effect of over 35% in size; also: potency is read from the fitted curve at half-maximal effect
[3] = molecular target: Gonadotropin-releasing hormone receptor (Homo sapiens) (UniProt P30968); test: Human gonadotropin-releasing hormone receptor (GnRHR) small molecule agonists, calcium flux assay in GnRHR-HEK293 cells (AID 1920063); conditions: calcium flux fluorescence, agonist mode; series mostly up to 57.6 µM; also: nearly all actives have a fitted effect of over 35% in size
Outline: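 GnRHR-HEK293, 1500 cells/well, 18 h 37 C/5% CO2; Ca dye 1 h 37 C; cpd pinned (DMSO), agonist mode; kinetic FL 480/540, 3 min, 1 s reads; 15 conc, n=3.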

[4] = molecular target: KiSS-1 receptor (Homo sapiens) (UniProt Q969F8); test: Human kisspeptin (KISS1R) small molecule agonists, calcium flux assay in KISS1R-HEK293 cells (AID 1920064; active = well fitted curve in the direction sought with a large enough effect in the repeat runs; an effect the other way counts as inactive or inconclusive); conditions: KISS1R-HEK293, calcium flux fluorescence, agonist; series mostly up to 76.8 µM
Outline: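 Stable human KISS1R HEK293 line; 18 h plating, 37 C/5% CO2; calcium dye 1 h 37 C; compound pin transfer; kinetic fluorescence Ex/Em 480/540, 3 min.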

[5] = G protein-coupled receptor (GPCR) small molecule agonists, calcium flux assay: HEK293 wild type cell line counter screen (AID 1920065); conditions: HEK293 WT calcium flux, fluorescence, agonist mode; series mostly up to 57.6 µM
Outline: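 Kinetic fluorescence at Ex/Em 480/540, recorded every second over 3 min, served as the read-out after compound addition. Each compound was tested at 15 concentrations in triplicate on cells pre-loaded with calcium dye for 1 h.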

[6] = p53 small molecule agonists, cell-based qHTS assay with human liver microsomes (AID 1963577); conditions: HCT-116 p53RE-bla with human liver microsomes, ratio, 16 h; series mostly up to 66 µM;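 also: p53 response element beta-lactamase reporter cells with liver microsomes plus NADPH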
Outline: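 16 h, 37 C exposure of p53RE-bla cells to compounds with human liver microsomes and NADPH (0.5 mg/mL final each); detection via LiveBLAzer mixture, 2 h dark at room temperature.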

[7] = p53 small molecule agonists, cell-based qHTS assay with rat liver microsomes (AID 1963578); conditions: HCT-116 p53RE-bla, beta-lactamase ratio, 16 h; series mostly up to 66 µM
Outline: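 With rat liver microsomes and NADPH present (0.5 mg/mL final each), p53RE-bla cells are treated with compound for 16 h at 37 C. LiveBLAzer detection mixture is then applied for 2 h at room temperature in the dark.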

[8] = p53 small molecule agonists, cell-based qHTS assay with human liver microsomes: qHTS cell viability counter screen (AID 1963579); conditions: p53RE-bla HCT-116 viability, ATP luminescence, 16 h, HLM; series mostly up to 66 µM; also: nearly all actives have a fitted effect of over 45% in size
Outline: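 In this multiplexed counter screen, the reporter plates were subsequently treated with CellTiter-Glo so that cell viability, reflected by luminescence, could be recorded for p53RE-bla cells dosed 16 h with compounds under microsomal activation (HLM and NADPH).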

[9] = p53 small molecule agonists, cell-based qHTS assay with rat liver microsomes: qHTS cell viability counter screen (AID 1963580); conditions: p53RE-bla HCT-116 + rat microsomes, ATP viability, 16 h; series mostly up to 66 µM; also: nearly all actives have a fitted effect of over 45% in size
Outline: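 In HCT-116 cells carrying a p53 response element-bla reporter, compounds were metabolically activated in situ by rat liver microsomes with NADPH over 16 h. Cell ATP content then served as the cytotoxicity measure.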

[10] = p53 small molecule agonists, cell-based qHTS assay: qHTS cell viability counter screen (AID 1963581); conditions: p53RE-bla HCT-116 viability, ATP luminescence, 16 h; series mostly up to 66 µM; also: nearly all actives have a fitted effect of over 45% in size
Outline: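 HCT-116 p53RE-bla cells, 4,000/well, plated 5 h before compound pin transfer; 16 h at 37 C; bla substrate 2 h RT; then CellTiter-Glo, 30 min RT, luminescence.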

[11] = p53 small molecule agonists, cell-based qHTS assay (AID 1963582; active = well fitted activation curve with a large enough effect in the signal ratio in the repeat runs, not every such curve was filed as active; the % refers to the signal ratio); conditions: HCT-116 p53RE-bla reporter, beta-lactamase FRET ratio, 16 h; series mostly up to 66 µM
Outline: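 Reporter line: p53RE-bla. Pre-incubation 5 h, 37 C, 5% CO2; compound (DMSO, pin tool) 16 h, 37 C; B/G FRET substrate 2 h RT; fluorescence intensity read.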

[12] = molecular target: 5-hydroxytryptamine receptor 2A (Homo sapiens) (UniProt P28223); test: 5-hydroxytryptamine receptor 2A (HTR2A) small molecule antagonists, cell-based qHTS assay (AID 1963586); conditions: HTR2A-CHO cells, DOI-induced calcium flux, fluorescence; series mostly up to 61.5 µM; also: nearly all actives have a fitted effect of over 45% in size
Outline: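 Antagonist-mode intracellular calcium assay: DOI (4 nM) added after 5 min compound pre-incubation at room temperature to dye-loaded HTR2A-CHO cells. Fluorescence followed for 3 min, sampled every second.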

[13] = molecular target: 5-hydroxytryptamine receptor 2A (Homo sapiens) (UniProt P28223); test: 5-hydroxytryptamine receptor 2A (HTR2A) small molecule agonists, cell-based qHTS assay (AID 1963587); conditions: HTR2A-CHO cells, calcium flux fluorescence, agonist mode; series mostly up to 76.8 µM; also: nearly all actives have a fitted effect of over 30% in size
Outline: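 HTR2A-CHO cells, plated 18 h at 37 C/5% CO2, dye-loaded 1 h at 37 C; compounds in DMSO added by pin tool (agonist mode). Intracellular calcium flux read as kinetic fluorescence on FDSS over 2 min at 1 s intervals.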

[14] = molecular target: Muscarinic acetylcholine receptor M1 (Homo sapiens) (UniProt P11229); test: Cholinergic receptor muscarinic 1 (CHRM1) small molecule antagonists, cell-based qHTS assay (AID 1963588); conditions: CHRM1-CHO antagonist mode, calcium flux fluorescence; series mostly up to 61.5 µM; also: nearly all actives have a fitted effect of over 40% in size
Outline: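 CHRM1-CHO calcium-flux assay, antagonist mode. Cells were seeded 18 h, dye-loaded 1 h at 37 C and given compound for 5 min at RT, then acetylcholine was added at 50nM. FDSS fluorescence was read 3 min; 15 concentrations, three runs.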

[15] = molecular target: Muscarinic acetylcholine receptor M1 (Homo sapiens) (UniProt P11229); test: Cholinergic receptor muscarinic 1 (CHRM1) small molecule agonists, cell-based qHTS assay (AID 1963589); conditions: CHRM1-CHO cells, agonist mode, calcium flux fluorescence; series mostly up to 76.8 µM; also: nearly all actives have a fitted effect of over 35% in size
Outline: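 Human M1 in stable CHO line; 18 h plating, 1 h dye load 37 C; cpd added (agonist mode); Ca2+ fluorescence kinetic read, 1 s intervals; 15 conc, 3 runs.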

[16] = cAMP Responsive Elements (CRE) small molecule agonists, cell-based qHTS assay (AID 1963590); conditions: CRE-bla HEK293T, beta-lactamase FRET ratio, 3 h; series mostly up to 92.4 µM
Outline: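 HEK 293T CRE-bla, 2,000 cells/well, 18 h preincubation 37 C/5% CO2; cpds (DMSO) pinned, 3 h; LiveBLAzer B/G FRET substrate, 2 h RT.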

[17] = cAMP Responsive Elements (CRE) small molecule antagonists, cell-based qHTS assay (AID 1963591; active = well fitted inhibition curve with a large enough effect in the signal ratio in the repeat runs, not every such curve was filed as active; the % refers to the signal ratio); conditions: CRE-bla HEK293T, beta-lactamase FRET ratio; series mostly up to 92.4 µM
Outline: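 Beta-lactamase reporter read by FRET substrate (LiveBLAzer B/G) after 2 h at room temperature. CRE-bla HEK293T cells had received compound plus 0.25 uM (final) NKH477 for 3 h at 37 °C.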

[18] = molecular target: Beta-2 adrenergic receptor (Homo sapiens) (UniProt P07550); test: Adrenergic beta2 receptor (ADRB2) small molecule antagonists, cell-based qHTS assay (AID 1963592); conditions: CHO-ADRB2 cells, isoproterenol-stimulated cAMP HTRF ratio, 0.5 h; series mostly up to 92.4 µM; also: nearly all actives have a fitted effect of over 50% in size
Outline: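 Cells (CHO, stable ADRB2 overexpression) incubated 18-20hr at 37C; compounds added from DMSO; agonist mix (1nM isoproterenol, 100uM IBMX, 25uM Ro-20-1724) added; 0.5hr RT; d2-cAMP and anti-cAMP-cryptate added; 1hr RT; 665/615 nm read.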

[19] = molecular target: D(2) dopamine receptor (Homo sapiens) (UniProt P14416); test: Dopamine D2 receptor (DRD2) small molecule agonists, cell-based qHTS assay (AID 1963594); conditions: HEK293-DRD2 cAMP HTRF, agonist mode, 30 min; series mostly up to 92.4 µM; also: nearly all actives have a fitted effect of over 35% in size
Outline: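 HEK293 cells stably expressing DRD2 were cultured 24 h at 37 C, then given Ro20-1724 (0.1 mM final) and compounds for 10 min at room temperature. NKH477 (200nM) was then added for 30 min. cAMP was read by HTRF.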

[20] = molecular target: D(2) dopamine receptor (Homo sapiens) (UniProt P14416); test: Dopamine D2 receptor (DRD2) small molecule antagonists, cell-based qHTS assay (AID 1963595; active = well fitted inhibition curve with a large enough effect in the signal ratio in the repeat runs, with a control signal flat; the % refers to the signal ratio); conditions: HEK293-DRD2 cAMP HTRF antagonist mode; series mostly up to 92.4 µM
Outline: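 HTRF cAMP read-out at 665 and 620 nm emission (340 nm excitation). Antagonist mode: compounds were tested against 12 nM quinpirole in DRD2-HEK293 cells, with 200 nM NKH477 raising cAMP and 0.1 mM Ro20-1724 blocking its breakdown.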

Muscarinic acetylcholine receptor M1 (Homo sapiens), sequence (P11229 whole entry, looked up): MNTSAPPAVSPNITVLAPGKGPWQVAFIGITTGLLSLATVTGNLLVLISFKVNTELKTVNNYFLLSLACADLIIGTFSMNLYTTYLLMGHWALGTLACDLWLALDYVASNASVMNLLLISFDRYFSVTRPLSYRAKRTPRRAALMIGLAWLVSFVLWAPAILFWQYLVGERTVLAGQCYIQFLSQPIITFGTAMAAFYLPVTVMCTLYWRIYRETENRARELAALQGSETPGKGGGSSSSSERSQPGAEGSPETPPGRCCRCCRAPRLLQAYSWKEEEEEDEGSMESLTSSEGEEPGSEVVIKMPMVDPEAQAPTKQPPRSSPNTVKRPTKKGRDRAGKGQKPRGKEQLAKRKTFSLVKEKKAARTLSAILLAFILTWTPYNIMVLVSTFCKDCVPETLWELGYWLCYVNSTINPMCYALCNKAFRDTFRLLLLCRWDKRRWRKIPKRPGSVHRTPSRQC
Gonadotropin-releasing hormone receptor (Homo sapiens), sequence (P30968 whole entry, looked up): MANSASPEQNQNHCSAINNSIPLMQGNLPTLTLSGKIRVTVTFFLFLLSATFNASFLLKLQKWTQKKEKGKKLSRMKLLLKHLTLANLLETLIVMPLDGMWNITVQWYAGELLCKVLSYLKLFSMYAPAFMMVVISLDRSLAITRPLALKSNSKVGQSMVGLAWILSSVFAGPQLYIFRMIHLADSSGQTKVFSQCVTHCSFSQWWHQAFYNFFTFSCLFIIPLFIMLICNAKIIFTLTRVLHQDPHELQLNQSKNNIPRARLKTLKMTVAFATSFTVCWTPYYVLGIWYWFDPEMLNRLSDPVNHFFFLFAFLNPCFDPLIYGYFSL
Beta-2 adrenergic receptor (Homo sapiens), sequence (P07550 whole entry, looked up): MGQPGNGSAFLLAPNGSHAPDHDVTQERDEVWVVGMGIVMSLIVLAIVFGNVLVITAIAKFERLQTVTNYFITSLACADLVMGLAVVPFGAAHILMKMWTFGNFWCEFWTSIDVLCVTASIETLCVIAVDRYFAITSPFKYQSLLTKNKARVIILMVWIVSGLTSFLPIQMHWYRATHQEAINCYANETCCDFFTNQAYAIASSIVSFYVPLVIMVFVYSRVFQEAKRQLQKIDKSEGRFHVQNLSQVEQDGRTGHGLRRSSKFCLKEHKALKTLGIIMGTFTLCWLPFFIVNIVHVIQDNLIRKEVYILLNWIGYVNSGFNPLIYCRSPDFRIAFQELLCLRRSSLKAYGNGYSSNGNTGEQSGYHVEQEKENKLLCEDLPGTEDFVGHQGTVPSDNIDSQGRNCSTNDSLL
5-hydroxytryptamine receptor 2A (Homo sapiens), sequence (P28223 whole entry, looked up): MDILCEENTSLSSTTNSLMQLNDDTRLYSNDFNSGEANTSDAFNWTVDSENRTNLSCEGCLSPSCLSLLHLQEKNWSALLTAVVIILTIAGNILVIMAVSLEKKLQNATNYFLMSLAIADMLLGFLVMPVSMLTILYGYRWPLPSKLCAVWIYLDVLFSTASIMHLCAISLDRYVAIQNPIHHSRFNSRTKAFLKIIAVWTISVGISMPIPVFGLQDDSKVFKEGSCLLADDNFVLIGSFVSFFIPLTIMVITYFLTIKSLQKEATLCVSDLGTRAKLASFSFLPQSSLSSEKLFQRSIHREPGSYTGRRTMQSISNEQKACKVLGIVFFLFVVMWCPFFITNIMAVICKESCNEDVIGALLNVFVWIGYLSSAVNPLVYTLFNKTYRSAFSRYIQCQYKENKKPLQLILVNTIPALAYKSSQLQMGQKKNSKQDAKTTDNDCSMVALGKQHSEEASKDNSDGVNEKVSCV
D(2) dopamine receptor (Homo sapiens), sequence (P14416 whole entry, looked up): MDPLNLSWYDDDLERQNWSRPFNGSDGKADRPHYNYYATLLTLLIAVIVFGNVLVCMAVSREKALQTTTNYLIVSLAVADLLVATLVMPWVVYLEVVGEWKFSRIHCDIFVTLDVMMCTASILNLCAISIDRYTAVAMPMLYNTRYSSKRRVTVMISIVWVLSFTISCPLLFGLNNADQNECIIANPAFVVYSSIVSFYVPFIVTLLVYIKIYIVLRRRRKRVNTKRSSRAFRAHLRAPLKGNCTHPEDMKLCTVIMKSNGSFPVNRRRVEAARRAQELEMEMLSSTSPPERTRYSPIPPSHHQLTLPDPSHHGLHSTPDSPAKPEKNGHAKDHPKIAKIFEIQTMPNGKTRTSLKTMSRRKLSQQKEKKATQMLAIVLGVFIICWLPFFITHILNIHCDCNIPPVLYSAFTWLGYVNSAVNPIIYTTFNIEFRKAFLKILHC
KiSS-1 receptor (Homo sapiens), sequence (Q969F8 whole entry, looked up): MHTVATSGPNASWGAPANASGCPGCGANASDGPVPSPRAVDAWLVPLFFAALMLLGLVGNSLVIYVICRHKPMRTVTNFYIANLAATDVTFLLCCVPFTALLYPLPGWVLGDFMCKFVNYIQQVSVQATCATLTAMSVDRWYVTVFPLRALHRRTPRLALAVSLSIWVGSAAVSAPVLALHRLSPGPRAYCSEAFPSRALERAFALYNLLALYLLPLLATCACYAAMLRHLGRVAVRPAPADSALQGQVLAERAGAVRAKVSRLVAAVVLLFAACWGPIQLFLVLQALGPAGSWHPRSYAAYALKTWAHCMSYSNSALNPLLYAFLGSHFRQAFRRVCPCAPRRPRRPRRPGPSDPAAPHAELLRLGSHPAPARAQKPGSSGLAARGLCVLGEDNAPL

Structure (SMILES) | Potency [1] | Potency [2] | Potency [3] | Potency [4] | Potency [5] | Potency [6] | Potency [7] | Potency [8] | Potency [9] | Potency [10] | Potency [11] | Potency [12] | Potency [13] | Potency [14] | Potency [15] | Potency [16] | Potency [17] | Potency [18] | Potency [19] | Potency [20]
CCOCCO | inactive | inactive | inactive | inactive | inactive | inactive | inactive | inactive | inactive | inactive | inactive | inactive | inactive | inactive | inactive | inactive | inactive | inactive | inactive | inactive
CCCCCCCCCCCC(=O)OC | inactive | inactive | inactive | inactive | inactive | inactive | inactive | inactive | inactive | inactive | inactive | inactive | inactive | inactive | inactive | inactive | inactive |  | inactive | 
CCOCCOCCO | inactive | inactive | inactive | inactive | inactive | inactive | inactive | inactive | inactive | inactive | inactive | inactive | inactive | inactive | inactive | inactive | inactive | inactive | inactive | inactive
C/C=C1/CC2C=CC1C2 (centres undefined) | inactive | inactive | inactive | inactive | inactive | inactive | inactive | inactive | inactive | inactive | inactive | inactive | inactive | inactive | inactive | inactive | inactive |  | inactive | inactive
CC(C)CC(=O)CC(C)C | inactive | inactive | inactive | inactive | inactive | inactive | inactive | inactive | inactive | inactive | inactive | inactive | inactive | inactive | inactive | inactive | inactive | inactive | inactive | inactive
CC(=O)CC(C)(C)O | inactive | inactive | inactive | inactive | inactive | inactive | inactive | inactive | inactive | inactive | inactive | inactive | inactive | inactive | inactive | inactive | inactive | inactive | inactive | inactive
O=C1OC(c2ccc(O)cc2)(c2ccc(O)cc2)c2ccccc21 | 48.2 µM (active) and inactive | 24.2 µM (active) and inactive | inactive | inactive | inactive | inactive | inactive | inactive | inactive | inactive | inactive | inactive | inactive | inactive | inactive | inactive | inactive | inactive | inactive | inactive
CC(=O)NS(=O)(=O)c1ccc(N)cc1 | inactive | inactive | inactive | inactive | inactive | inactive | inactive | inactive | inactive | inactive | inactive | inactive | inactive | inactive | inactive | inactive | inactive | inactive | inactive | inactive
NC(=S)NNC(N)=S | inactive | inactive | inactive | inactive | inactive | inactive | inactive | inactive | inactive | inactive | inactive | inactive | inactive | inactive | inactive | inactive | inactive |  | inactive | inactive
Oc1cccc(O)c1 | inactive | inactive | inactive | inactive | inactive | inactive | inactive | inactive | inactive | inactive | inactive | inactive | inactive | inactive | inactive | inactive | inactive | inactive |  | inactive
c1ccc2c(c1)ccc1ccccc12 | inactive | inactive | inactive | inactive | inactive | inactive | inactive | inactive | inactive | inactive | inactive | inactive | inactive | inactive | inactive | inactive | inactive | inactive | inactive | inactive
CC(O)CN(CCN(CC(C)O)CC(C)O)CC(C)O (centres undefined) | inactive | inactive | inactive | inactive | inactive | inactive | inactive | inactive | inactive | inactive | inactive | inactive | inactive | inactive | inactive | inactive | inactive | inactive | inactive | inactive
C[Si](O[Si](C)(C)C)O[Si](C)(C)C | inactive | inactive | inactive | inactive | inactive | inactive | inactive | inactive | inactive | inactive | inactive | inactive | inactive | inactive | inactive | inactive | inactive |  | inactive | inactive
Cc1cccc(C)c1O | inactive | inactive | inactive | inactive | inactive | inactive | inactive | inactive | inactive | inactive | inactive | inactive | inactive | inactive | inactive | inactive | inactive | inactive | inactive | inactive
O=C1CCCCCN1 | inactive | inactive | inactive | inactive | inactive | inactive | inactive | inactive | inactive | inactive | inactive | inactive | inactive | inactive | inactive | inactive | inactive | inactive | inactive | inactive
